Glyco luc inh – blocks N-linked glycosylation in D54 reporter cells; reporter increase, % at 12.5 µM; AID 588692; D54 ERlucT glycosylation luciferase reporter, 24 h; percent of 100 nM tunicamycin response; 360,000 tested, 0.23% active;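 active means mean luciferase reporter signal, scaled so untreated is 0 and the glycosylation-blocking control 100, at or above a set limit in every replicate; inconclusive means mean reaches the limit but not every replicate does; inactive means mean below the limit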;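 further: luciferase carries N-glycosylation sites so blocking glycosylation raises the light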
Shn3 inh set2 – inhibitors of Schnurri-3 3'UTR reporter in osteoblasts | Clone20 osteoblast Shn3 3'UTR firefly luciferase, 24 h | 360,000 tested, 0.52% active | inhibition, % at 12.5 µM;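 active means mean inhibition of at least 75% with every replicate also reaching 75%; inconclusive means mean inhibition at least 75% but some replicate below; inactive means mean inhibition below 75%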
PAX8 inh HTS – inhibitors of PAX8 transcriptional activity in RMG-I cells; RMG-I TPO-luciferase reporter, SteadyGlo, 24 h; inhibition, % at 12.6 µM; 360,000 tested, 1.2% active;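 active means mean replicate inhibition at least 60% with every replicate also reaching 60%; inconclusive means only one of the two criteria is met; inactive means mean below 60% and not all replicates reaching 60%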;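 further: luciferase light reporting Pax8 driven TPO promoter activity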
EBV LMP1 NFkB – inhibitors of Epstein-Barr LMP1-induced NF-kappaB reporter. LMP1-induced NF-kappaB luciferase reporter cells, luminescence. inhibition, % at 12.5 µM. 350,000 tested, 0.69% active; in the data active means inhibition above about 41%; inconclusive means no clear call, values can overlap the other calls
HIV Env fusion – inhibitors of HIV Env-mediated cell fusion | HeLa-JRFL Env/CEM21 cell fusion, luciferase | inhibition, % at 12.3 µM | 360,000 tested, 1.1% active | AID 651610;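 active means mean replicate inhibition score of at least 50 and every replicate individually at or above 50; inconclusive means only one of the two criteria met; inactive means mean below 50 and not all replicates reaching 50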
NSD2 HMT inh – blocks human histone methyltransferase NSD2; O96028; NSD2 peptide methylation, AlphaScreen, 120 min; inhibition, % at 12.5 µM; 310,000 tested, 0.54% active; AID 743445; in the data active means inhibition above about 50%
Target sequence (O96028 whole entry, looked up): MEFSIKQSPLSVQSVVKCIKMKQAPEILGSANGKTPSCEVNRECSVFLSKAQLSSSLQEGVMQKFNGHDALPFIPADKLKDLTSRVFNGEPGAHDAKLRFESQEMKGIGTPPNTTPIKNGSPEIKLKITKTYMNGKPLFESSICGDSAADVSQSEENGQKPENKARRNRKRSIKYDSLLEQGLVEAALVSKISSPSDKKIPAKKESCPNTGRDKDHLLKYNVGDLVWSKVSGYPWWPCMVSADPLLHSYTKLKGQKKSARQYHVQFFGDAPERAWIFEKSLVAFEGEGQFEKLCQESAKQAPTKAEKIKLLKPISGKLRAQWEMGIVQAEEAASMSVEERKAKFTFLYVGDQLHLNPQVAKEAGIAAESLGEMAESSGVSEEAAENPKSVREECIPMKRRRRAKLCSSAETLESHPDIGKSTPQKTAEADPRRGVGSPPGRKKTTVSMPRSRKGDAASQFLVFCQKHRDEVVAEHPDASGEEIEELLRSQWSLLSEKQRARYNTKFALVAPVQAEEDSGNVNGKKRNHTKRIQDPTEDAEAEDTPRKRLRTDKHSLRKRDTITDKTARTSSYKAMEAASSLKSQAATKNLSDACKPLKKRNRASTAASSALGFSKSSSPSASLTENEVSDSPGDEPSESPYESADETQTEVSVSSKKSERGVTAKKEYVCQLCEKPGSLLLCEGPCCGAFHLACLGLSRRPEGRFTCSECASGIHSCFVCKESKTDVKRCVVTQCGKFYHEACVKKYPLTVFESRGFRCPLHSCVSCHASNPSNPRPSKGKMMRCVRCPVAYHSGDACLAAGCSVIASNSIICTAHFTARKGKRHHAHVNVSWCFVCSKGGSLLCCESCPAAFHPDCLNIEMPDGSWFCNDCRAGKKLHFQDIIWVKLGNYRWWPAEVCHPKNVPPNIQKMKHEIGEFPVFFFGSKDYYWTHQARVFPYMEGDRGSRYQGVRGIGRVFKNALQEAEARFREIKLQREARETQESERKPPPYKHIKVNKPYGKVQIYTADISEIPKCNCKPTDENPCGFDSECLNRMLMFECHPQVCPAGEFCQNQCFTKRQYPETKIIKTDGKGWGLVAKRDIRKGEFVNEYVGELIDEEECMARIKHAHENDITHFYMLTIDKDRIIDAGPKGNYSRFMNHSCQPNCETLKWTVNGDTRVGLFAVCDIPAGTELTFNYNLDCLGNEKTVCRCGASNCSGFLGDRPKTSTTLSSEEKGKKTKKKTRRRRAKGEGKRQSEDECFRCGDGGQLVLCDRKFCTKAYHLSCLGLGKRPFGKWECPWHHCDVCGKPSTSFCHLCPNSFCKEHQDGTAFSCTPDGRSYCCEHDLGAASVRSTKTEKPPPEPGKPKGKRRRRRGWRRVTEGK
A number is an active result; . = inactive; ? = inconclusive; / = no result given; ! = not confirmed by another sample; [ ] = dose if it differs, or a comment. In the library only some 2.8% were active in any assay of this set; here they are far more common.

SMILES	Glyco luc inh	Shn3 inh set2	PAX8 inh HTS	EBV LMP1 NFkB	HIV Env fusion	NSD2 HMT inh
COCCCNC(=O)CSc1nc2cc3c(cc2c(=O)n1CCCC(=O)NCc1ccc(OC)cc1)OCO3	.	.	.	.	.	.
C[C@H](CO)N1C[C@H](C)[C@@H](CN(C)Cc2ccncc2)Oc2cc(C3=CCCCC3)ccc2S1(=O)=O	/	/	/	/	64[16.7 µM]	/
C/C(=N/NC(=O)C1CC1(c1ccccc1)c1ccccc1)c1cccs1 (stereo not drawn)	.	.	.	.	57.5	.
C[C@@H]1CN([C@@H](C)CO)C(=O)c2cc(-c3ccccc3)cnc2O[C@H]1CN(C)C(=O)C1CCOCC1	/	/	/	/	.	/
C[C@@H](NC(=O)C[C@@H]1CC[C@H](NC(=O)C2CC2)[C@@H](CO)O1)c1ccccc1	/	/	.	/	.	/
O=C(NCc1ccc(F)cc1)C1(c2cccs2)CCOCC1	.	.	122.9	.	/	.
O=C(Cn1ncc2c1-c1ccccc1OC2)N1CCc2ccccc21	.	.	.	.	.	/
COc1ccc(C(Nc2ccccn2)c2oc(CO)cc(=O)c2O)cc1 (stereo not drawn)	.	.	.	68	.	.
CCOc1ncccc1C(=O)N1CCN(c2cc(Cl)ccc2C)CC1	30.2	.	.	.	.	.
COCC(=O)Nc1ccc2c(c1)[C@@H]1C[C@@H](CC(=O)NCc3cccc(F)c3)O[C@@H](CO)[C@@H]1O2	/	/	.	/	.	/
C[C@H](CO)N1C[C@H](C)[C@@H](CN(C)Cc2ccc(Cl)c(Cl)c2)Oc2ccc(N(C)C)cc2C1=O	/	/	.	/	58[16.7 µM]	/
CCn1c(=O)c([N+](=O)[O-])c(Cl)c2ccccc21	?	96	/	.	/	.
CCOC(=O)N1CCN(c2cccc(C)c2C)CC1	.	.	70.4	.	/	.
Cc1ccc(OCCCCn2cnc3ccccc32)cc1	.	.	.	.	.	.
Cc1c(Cl)cccc1NC(=S)NNc1ncc(C(F)(F)F)cc1Cl	.	.	/	.	67	.
C[C@H]1CCCCO[C@H](CN(C)Cc2ccc(C(F)(F)F)cc2)[C@@H](C)CN([C@@H](C)CO)C(=O)c2cc(NC(=O)CCC(F)(F)F)ccc2O1	/	/	.	/	.	/
Cc1ccc(/C=N/NC(=O)c2ccccn2)o1	.	.	120	.	/	.
O=C(NC(=S)Nc1ncccn1)c1ccccc1Cl	.	.	70.4	.	/	.
CC(=O)Nc1ccc(NC(=O)C(F)(F)F)cc1	.	.	.	.	.	.
CCCNC(=O)N1[C@H](C#N)[C@H](c2ccccc2)[C@@H]1CO	/	/	.	/	.	/
Cc1noc(C)c1NC(=O)N(C)C[C@@H]1OCc2ccccc2-c2ccccc2C(=O)N([C@H](C)CO)C[C@H]1C	/	/	.	/	.	/
CN(C)CCC(c1ccccc1)c1ccccn1 (stereo not drawn)	.	.	.	56!	.	/
CCCC(=O)NC(c1ccc(OC)cc1)c1ccc2cccnc2c1O (stereo not drawn)	.	92	77	70	.	.
CC(=O)c1cc(C#N)c(SCCC(C)C)nc1C	.	.	/	.	/	.
COc1ccc([C@@H]2[C@@H]3C(=O)N(C(C)(C)C)C(=O)[C@@H]3[C@]3(CC(C)C)C(=O)N(c4ccc(C(F)(F)F)cc4)C(=O)N23)cc1	.	.	.	.	108.7	/
SMILES	Glyco luc inh	Shn3 inh set2	PAX8 inh HTS	EBV LMP1 NFkB	HIV Env fusion	NSD2 HMT inh
Cn1c(CN2CCCCC2)nc2cc(NC(=O)c3cccc(Br)c3)ccc21	.	.	/	.	67.1	.
Cc1nn(Cc2cccc(C(=O)Nc3ccn(Cc4c(F)c(F)cc(F)c4F)n3)c2)c(C)c1[N+](=O)[O-]	.	.	/	.	56	.
COc1ccc(NC(=O)Nc2ccc3c(c2)C(=O)N([C@@H](C)CO)C[C@@H](C)[C@@H](CN(C)CC2CCCCC2)OCCCC[C@@H](C)O3)cc1	/	/	77	/	.	/
CCN(CC)CCn1c(=N)n(CC(O)COc2ccccc2)c2ccccc21 (stereo not drawn)	.	.	.	.	.	.
COC(=O)c1cscc1S(=O)(=O)Cc1ccccc1	.	.	.	.	.	.
CC(=O)Nc1ccc(NC(=O)c2nc(S(=O)(=O)Cc3ccccc3)ncc2Cl)cc1	.	95	94	.	.	.
Cc1noc(C)c1S(=O)(=O)N(C)C[C@@H]1Oc2c(NS(=O)(=O)c3ccccc3)cccc2C(=O)N([C@H](C)CO)C[C@@H]1C	/	/	.	/	.	/
COc1ccc(S(=O)(=O)Nc2ccc3c(c2)n(C)c(=O)n3C)cc1OC	?	.	.	.	.	.
COc1cc(C(=O)Oc2ccccc2/C=N/NC(=O)c2ccc(Cl)cc2)cc(OC)c1OC	.	.	.	.	.	.
CCCCCCCCCCOC(=O)Cn1c(COc2ccc(OC)cc2)[n+](C)c2ccccc21	.	94!	/	.	/	.
C[C@H]1CN([C@@H](C)CO)S(=O)(=O)c2ccc(C3=CCCC3)cc2O[C@@H]1CN(C)C(=O)C1CC1	/	/	/	/	.	/
C[C@@H]1CN([C@@H](C)CO)C(=O)c2cccc(NC(=O)C3CCCCC3)c2O[C@H]1CN(C)S(=O)(=O)c1cn(C)cn1	/	/	.	/	.	/
COc1cc(/C=N/NC(=O)c2ccc3c(c2)OCO3)ccc1O	.	.	.	.	.	.
CSC(=S)NCc1cccnc1	.	.	64.3	.	.	.
Cc1ccc(C)c(NC(=O)CN(C)C(=O)c2cccc(S(=O)(=O)N3CCN(Cc4ccccc4)CC3)c2)c1	.	86.9	.	.	?	.
Cc1ccc2c(c1)C(=O)N1[C@H]3c4cc(C)ccc4OC[C@@H]3[C@H](c3ccccc3)[C@]1(C)C(=O)N2	.	.	.	.	.	/
COCCn1c(C)cc(C(=O)COC(=O)c2ccccc2Br)c1C	.	.	.	54	.	.
Cn1cnc(S(=O)(=O)Nc2ccccc2N2CCOCC2)c1	.	/	.	/	.	.
CN(C)C(=O)C[C@@H]1CC[C@@H]2[C@H](COc3ccc(NC(=O)C4CCOCC4)cc3C(=O)N2C)O1	/	/	.	/	.	/
C[C@@H]1CN([C@H](C)CO)C(=O)c2cccc(NS(=O)(=O)c3ccc(F)cc3)c2O[C@H]1CN(C)Cc1ccc(C(F)(F)F)cc1	/	/	.	/	.	/
CC(=Nc1ccccc1)C1=C(O)C(Cc2cccc(F)c2)NC1=O (stereo not drawn)	.	.	.	.	.	.
CN1C(=O)c2cc(NC(=O)c3ccc(F)cc3)ccc2OC[C@H]2O[C@H](CC(=O)NCC3CCCCC3)CC[C@@H]21	/	/	.	/	.	/
C/C=C/c1ccc2c(c1)O[C@@H](CN(C)C(=O)c1cnccn1)[C@@H](C)CN([C@@H](C)CO)S2(=O)=O	/	/	.	/	.	/
COC(=O)c1ccccc1NC1OC(=O)c2ccccc21 (stereo not drawn)	.	.	/	.	/	.
CCOc1ccc2nc(N/C(N)=N/C(=S)Nc3ccc(C)c(C)c3)nc(C)c2c1	.	.	132	.	/	.

Source: PubChem BioAssay (Broad Institute)
